{"source": "PubChem BioAssay AID463082", "about": "(The Scripps Research Institute Molecular Screening Center, 2010)", "note": "The whole screen tested about 330,000 compounds, of which about 4,900 (1.5%) were called active. What follows is part of a selection rich in actives, with near analogues and random picks from the rest. A number with no mark means an inactive call.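 The calls were made as follows: active = inhibition above the mean inhibition across the screen plus 3 SD (cut at about 25% in these data); inactive = the rest.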"}
{"target": "Platelet-activating factor acetylhydrolase (Homo sapiens) (UniProt Q13093)", "sequence (Q13093 whole entry, looked up)": "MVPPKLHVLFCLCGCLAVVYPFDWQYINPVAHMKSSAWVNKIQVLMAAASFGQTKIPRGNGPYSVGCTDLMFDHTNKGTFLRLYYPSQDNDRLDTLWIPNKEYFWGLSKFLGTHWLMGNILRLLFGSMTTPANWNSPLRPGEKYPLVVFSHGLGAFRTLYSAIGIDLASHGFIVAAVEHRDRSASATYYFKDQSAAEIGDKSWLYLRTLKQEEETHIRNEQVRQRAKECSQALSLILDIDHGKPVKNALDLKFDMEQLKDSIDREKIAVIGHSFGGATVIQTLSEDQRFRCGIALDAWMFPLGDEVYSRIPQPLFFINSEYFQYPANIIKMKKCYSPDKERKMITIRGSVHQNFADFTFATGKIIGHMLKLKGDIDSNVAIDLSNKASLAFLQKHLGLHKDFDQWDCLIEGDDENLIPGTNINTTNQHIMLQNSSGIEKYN", "assay": "inhibition of plasma PAF acetylhydrolase – biochemical, fluorescence polarization, human, primary screen (AID 463082);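 also: inhibitors block binding of the rhodamine activity-based probe so polarization drops; 0% = enzyme with DMSO and 100% = wells lacking pPAFAH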", "settings": "recombinant pPAFAH, FP-rhodamine probe fluorescence polarization; at 3.39 µM; active compounds read high"}
{"compound": "COc1ccc(CN2CC(C(=O)NCCN3CCN(c4ccccc4F)CC3)CC2=O)cc1", "note": "(stereo not given)", "inhibition": "-3.16%"}
{"compound": "COc1ccc(NS(=O)(=O)c2cccc(C(=O)NCCc3ccc(S(N)(=O)=O)cc3)c2)cc1", "inhibition": "26.8% (active)"}
{"compound": "Nc1c(C(=O)NCc2ccccc2)sc2nc3c(cc12)C(=O)CCC3", "inhibition": "9%"}
{"compound": "COc1ccc(-c2nn(-c3ccccc3)cc2/C=C\\C(=O)Nc2ccc(C(=O)O)cc2)cc1", "inhibition": "-67.2%"}
{"compound": "CCOc1ccc(N2CC(C(=O)NCCN3C(=O)S/C(=C\\c4cccnc4)C3=O)CC2=O)cc1", "note": "(stereo not given)", "inhibition": "8.89%"}
{"compound": "Cc1ccccc1NC(=O)c1cc(S(=O)(=O)Nc2cccc(C(=O)O)c2)ccc1Cl", "inhibition": "2.58%"}
{"compound": "CN(C)S(=O)(=O)c1cccc(NC(=S)N/N=C/C(=O)c2ccccc2)c1", "inhibition": "12.9%"}
{"compound": "COc1ccccc1C(=O)Nc1cccc(C(=O)N2CCOCC2)c1", "inhibition": "-0.6%"}
{"compound": "COc1ccc(NCc2nnc(SCc3ccccc3)n2-c2ccc(OC)cc2)cc1", "inhibition": "2.01%"}
{"compound": "c1ccc(C2CCC(N3CCC(N4CCCCC4)CC3)CC2)cc1", "note": "(stereo not given)", "inhibition": "4.58%"}
{"compound": "CC(C)c1ccc(NC(=S)NNc2ccc(Cl)c(C(=O)O)c2)cc1", "inhibition": "38.3% (active)"}
{"compound": "O=C(Nc1ccc(F)c([N+](=O)[O-])c1)C1CCCO1", "note": "(stereo not given)", "inhibition": "-1.09%"}
{"compound": "CCC(C)N(C(=O)Cn1nc(C)c([N+](=O)[O-])c1C)C1CCS(=O)(=O)C1", "note": "(stereo not given)", "inhibition": "-1.29%"}
{"compound": "O=C(CN1C(=O)NC2(CCOc3ccccc32)C1=O)Nc1cccc([N+](=O)[O-])c1", "note": "(stereo not given)", "inhibition": "0.7%"}
{"compound": "C=CCNC(=O)C1CC2c3ccccc3C1c1ccccc12", "note": "(stereo not given)", "inhibition": "3.92%"}
{"compound": "CCN(Cc1ccccc1)C(=O)CSc1nc(C)cc2c1C(=O)OC2", "inhibition": "7%"}
{"compound": "C=CCOc1ccc(/C=C/C(=O)OCC(=O)NC2CCCCCC2)cc1", "inhibition": "12%"}
{"compound": "Nn1c(SCC(=O)NC2CCCc3ccccc32)nnc1C1CC1", "note": "(stereo not given)", "inhibition": "-1.35%"}
{"compound": "Cn1ncc(N2CCN(S(=O)(=O)c3ccc(Br)cc3)CC2)c(Cl)c1=O", "inhibition": "-5.38%"}
{"compound": "CCN(CC)S(=O)(=O)c1cc([N+](=O)[O-])ccc1NNC(=O)Nc1ccccc1", "inhibition": "12%"}
{"compound": "CCC(=O)Nc1nnc(S(=O)(=O)N(CC(C)C)c2ccccc2)s1", "inhibition": "3.99%"}
{"compound": "CCC(C)Cn1c(O)cc2nn(-c3nc4ccccc4s3)c(=O)c-2c1C", "note": "(stereo not given)", "inhibition": "49.8% (active)"}
{"compound": "CCc1nnc(NC(=O)C2CC(=O)N(c3ccc4c(c3)OCCO4)C2)s1", "note": "(stereo not given)", "inhibition": "2.68%"}
{"compound": "CCc1cccc(C)c1NC(=O)COC(=O)CNC(=O)c1cccs1", "inhibition": "-1.56%"}
{"compound": "Cc1ccnc2nc(C(=O)Nc3nnc(-c4ccccc4)o3)nn12", "inhibition": "8.88%"}
{"compound": "O=C(Cn1ncc2c3ccccc3n(Cc3ccccc3)c2c1=O)NCc1ccccn1", "inhibition": "-0.14%"}
{"compound": "Cc1ccc(NC(=O)C2CC(=O)N(c3ccc4c(c3)OCCO4)C2)cc1S(=O)(=O)N1CCCCCC1", "note": "(stereo not given)", "inhibition": "0.97%"}
{"compound": "O=C(N/N=C\\c1cc(Br)c(Br)o1)C1COc2ccccc2O1", "note": "(stereo not given)", "inhibition": "-1.47%"}
{"compound": "CC(=O)Oc1cccc(N2C(=O)CC(Nc3ccc(N4CCOCC4)cc3)C2=O)c1", "note": "(stereo not given)", "inhibition": "25.3% (active)"}
{"compound": "O=C(COC(=O)c1ccc(F)cc1)Nc1ccc2c(c1)OCO2", "inhibition": "9.5%"}
{"compound": "CCc1ccc(CN(C)C(=O)CCc2nnc(-c3ccc(-c4ccccc4)cc3)o2)nc1", "inhibition": "61.6% (active)"}
{"compound": "CC1(N2CCOCC2)CC2(O)C(=[N+]1[O-])CCc1nonc12", "note": "(stereo not given)", "inhibition": "11.9%"}
{"compound": "Cc1ccc(-n2c(C)cc(/C=C(\\C#N)C(=O)NCC3CCCO3)c2C)cc1", "note": "(stereo not given)", "inhibition": "68.5% (active)"}
{"compound": "COC(=O)c1cccc(N(C(=O)c2ccco2)C(C(=O)NC2CCCC2)c2ccco2)c1", "note": "(stereo not given)", "inhibition": "-7.26%"}
{"compound": "Cc1ccc(/C=N/NC(=O)c2cc3ccccc3cc2O)o1", "inhibition": "57.2% (active)"}
{"compound": "O=C(Nc1cccc(F)c1)c1cc(-c2ccco2)nc2ccccc12", "inhibition": "16%"}
{"compound": "CCOCCCNC(=O)C(=O)NCCCOCC", "inhibition": "7.96%"}
{"compound": "CN(C)c1ccc(N/C=C/C(=O)C(F)(F)F)cc1", "inhibition": "42.4% (active)"}
{"compound": "N#Cc1c(NC(=O)C2CCCO2)sc2c1CCCCC2", "note": "(stereo not given)", "inhibition": "-1.14%"}
{"compound": "O=C(CC1N=C2c3ccccc3N=C(SCc3ccccc3Cl)N2C1=O)NCc1ccco1", "note": "(stereo not given)", "inhibition": "6.79%"}
{"compound": "Cc1ccc2cc(/C=N/NC(=O)[C@@H]3CCCN3)c(Cl)nc2c1", "inhibition": "3.82%"}
{"compound": "Cn1c(CCC(=O)OCC(=O)NCc2ccccc2Cl)nc(=O)c2ccccc21", "inhibition": "1.56%"}
{"compound": "CCCC(C)C(=O)NCc1ccncc1", "note": "(stereo not given)", "inhibition": "-2.95%"}
{"compound": "Cc1ccccc1NC(=O)CCNS(=O)(=O)c1ccc2[nH]c(=O)oc2c1", "inhibition": "0.18%"}
{"compound": "Cc1ccc2nc(-c3ccc(SCC(=O)Nc4cc(C)on4)nc3)[nH]c2c1", "inhibition": "-7.51%"}
{"compound": "O=S(=O)(c1ccc(Cl)cc1)c1nc(-c2ccco2)oc1N1CCCCC1", "inhibition": "-3.3%"}
{"compound": "COc1ccc(/C=C2\\SC(=S)N(CCC(=O)Nc3cccc(C(=O)O)c3)C2=O)cc1OC", "inhibition": "-14.2%"}
{"compound": "O=C(Cc1ccc(Br)cc1)NCCc1ccccc1", "inhibition": "-2.54%"}
{"compound": "Cc1ccc(CNC(=O)COc2ccc(S(=O)(=O)NC(C)C)cc2)cc1", "inhibition": "-3.29%"}
{"compound": "Cc1cc(F)ccc1S(=O)(=O)Nc1ncnc2scc(-c3ccc(F)cc3)c12", "inhibition": "30.3% (active)"}
{"compound": "CN(CC(=O)Nc1c(Cl)cccc1Cl)C(=O)CC1OC(=O)c2ccccc21", "note": "(stereo not given)", "inhibition": "1.34%"}
{"compound": "CCC(=O)NC(=Nc1nc2ccccc2s1)NC(=O)CC", "inhibition": "1.11%"}
{"compound": "CCn1c(Cc2cccs2)nnc1SCC(=O)c1ccc(C)cc1", "inhibition": "9.49%"}
{"compound": "N#CC1(NC(=O)COC(=O)Cc2n[nH]c(=O)c3ccccc23)CCCCC1", "inhibition": "0.43%"}
{"compound": "N#CC1=C(N)Oc2c(ccc3cccnc23)C1c1ccncc1", "note": "(stereo not given)", "inhibition": "11.9%"}
{"compound": "CC(C)N(C(=O)[C@H]1C[C@H](CC(=O)NCCC2=CCCCC2)C(=O)N2CCc3c([nH]c4cc(CCC(=O)N(C)C)ccc34)[C@]12C)C(C)C", "inhibition": "16.4%"}
{"compound": "CC(C)NS(=O)(=O)c1ccc(OCC(=O)NC2CCCCCC2)cc1", "inhibition": "6.56%"}
{"compound": "COc1ccc(C)cc1-n1nnnc1SCc1nc2ccccc2c(=O)[nH]1", "inhibition": "-13.6%"}
{"compound": "CN(c1ccccc1)c1ccc(/C=c2\\s/c(=C(/C#N)C(=O)C(C)(C)C)n(Cc3ccco3)c2=O)cc1", "inhibition": "-0.46%"}
{"compound": "CCC(=O)Nc1ccccc1N1CCN(S(C)(=O)=O)CC1", "inhibition": "1.48%"}
{"compound": "O=C(O)c1cc2c(cc1NC(=O)c1c(F)cccc1Cl)OCCCO2", "inhibition": "-0.94%"}
{"compound": "CCCCCCSc1ccc([C@@H]2[C@H]3C(=O)N(CC)C(=O)[C@H]3[C@]3(C(=O)OC)CCCCN23)cc1", "inhibition": "6.84%"}
{"compound": "Cc1cc(SCc2c(F)cccc2Cl)nc(=O)[nH]1", "inhibition": "1.8%"}
{"compound": "CSc1ccc(CNC(=O)c2ccc(NC(=O)C3=CSCCO3)cc2)cc1", "inhibition": "-5.55%"}
{"compound": "NNC(=O)c1oc2nc(-c3ccccc3)cc(-c3ccco3)c2c1N", "inhibition": "37.4% (active)"}
{"compound": "CCN(CC)S(=O)(=O)c1ccc(N2CCOCC2)c(NC(=O)C2COc3ccccc3O2)c1", "note": "(stereo not given)", "inhibition": "1.62%"}
{"compound": "O=C(OCC1O[C@@H](OC(=O)c2cc(O)c(O)c(O)c2)[C@@H](OC(=O)c2cc(O)c(O)c(O)c2)[C@@H](OC(=O)c2cc(O)c(O)c(O)c2)[C@@H]1OC(=O)c1cc(O)c(O)c(O)c1)c1cc(O)c(O)c(O)c1", "note": "(stereo not given in full)", "inhibition": "73% (active)"}
{"compound": "CCn1c(SCC(=O)N/N=C/c2ccccc2OCC(=O)O)nnc1-c1ccc(C(C)(C)C)cc1", "inhibition": "11.4%"}
{"compound": "COc1ccccc1NC(=O)CCN1CCN(c2ccc(Cl)cc2)CC1", "inhibition": "6.99%"}
{"compound": "CCCCNC(=O)C1CCC(=O)N1CCc1ccccc1", "note": "(stereo not given)", "inhibition": "3.82%"}
{"compound": "CCOC(=O)c1ccc2c(c1)nc(SCC(=O)NC(C)C)n2CC", "inhibition": "3.79%"}
{"compound": "C=CCN(N=Nc1cccc([N+](=O)[O-])c1)c1cccc([N+](=O)[O-])c1", "inhibition": "9.93%"}
{"compound": "COc1ccc(N2CC(C(=O)NCCN3C(=O)S/C(=C\\c4cccnc4)C3=O)CC2=O)c(OC)c1", "note": "(stereo not given)", "inhibition": "65.4% (active)"}
{"compound": "C#CCOCCOCCOCCNc1nc(N2CCN(C(=O)C(Cc3ccc(O)cc3)n3cc(C(N)CC(C)C)nn3)CC2)nc(N2CCN(C(=O)C(Cc3ccc(O)cc3)n3cc(C(N)C(C)CC)nn3)CC2)n1", "note": "(stereo not given)", "inhibition": "0.55%"}
{"compound": "CC(=O)Nc1cccc(C(=O)OCC(=O)Nc2nnc(-c3ccccc3)o2)c1", "inhibition": "5.98%"}
{"compound": "COc1ccc(OC)c(-n2c(-c3ccn[nH]3)n[nH]c2=S)c1", "inhibition": "-4.65%"}
{"compound": "COc1ccc(C(CNC(=O)c2cccc(NS(=O)(=O)c3ccc(C)c(F)c3)c2)N2CCCC2)cc1", "note": "(stereo not given)", "inhibition": "5.75%"}
{"compound": "COCCNC(=O)c1snc2ccc(Cl)cc12", "inhibition": "-0.4%"}
{"compound": "Cc1ccc(-n2c(Cc3cccs3)nnc2SCC(=O)OC(C)C)cc1", "inhibition": "34% (active)"}
{"compound": "CCOc1cccc2c1OC1(CCCCC1)N1N=C(c3cccnc3)CC21", "note": "(stereo not given)", "inhibition": "8.14%"}
{"compound": "CC(NS(=O)(=O)c1ccc(OCC(=O)N2CCCC2)cc1)c1ccccc1", "note": "(stereo not given)", "inhibition": "14.5%"}
{"compound": "CC(C)CC(=O)Nc1cc(C(F)(F)F)ccc1N1CCOCC1", "inhibition": "-1.9%"}
{"compound": "C=CCN(Cc1nc(-c2cc(OC)c3c(c2)OCO3)oc1C)C1CCS(=O)(=O)C1", "note": "(stereo not given)", "inhibition": "30.4% (active)"}
{"compound": "OCCC1CN(Cc2cccc(O)c2)CCN1CCc1ccccc1", "note": "(stereo not given)", "inhibition": "-5.11%"}
{"compound": "O=C(NC1CCCC1)c1cc(-c2ccccc2)on1", "inhibition": "8.25%"}
{"compound": "O=C(Nc1ccc(-c2csc(Nc3cccc(C(F)(F)F)c3)n2)cc1)c1cccc(C(F)(F)F)c1", "inhibition": "28.4% (active)"}
{"compound": "NS(=O)(=O)c1cccc(NC(=O)CSc2nc3ccccc3n2-c2ccccc2)c1", "inhibition": "33.2% (active)"}
{"compound": "COc1ccc(/C=C/C(=O)N2CCCC2)cc1OC", "inhibition": "0%"}
{"compound": "O=C(NCc1ccccc1CN1CCCC1)c1cccc(S(=O)(=O)Nc2ccc(F)cc2)c1", "inhibition": "31.6% (active)"}
{"compound": "COCCN1C=C2C(=O)C(C)(OC(=O)C3CCCC3)C(=O)C=C2C=C1c1ccsc1", "note": "(stereo not given)", "inhibition": "5.4%"}
